HT1080 IDH1KD tx: kills HT-1080 cells with IDH1 knockdown. HT-1080 IDH1 knockdown viability, ATP luminescence, 48 h. Potency, µM (highest dose often 46.1 µM), usual class: cytotoxic. actives 2% (n = 360,000). AID 686971
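Cytotoxicity counter-line: IDH1KD HT-1080, 48 h, CellTiter-Glo. Curves classed by r2, magnitude and activity.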
ELG1 repair inh: blocks ELG1-dependent DNA repair in HEK293T cells | HEK293T ELG1-luciferase reporter, luminescence, 16 h; DNA damage induced by 5-fluorouridine | Potency, µM (top dose mostly 46.1 µM), usual class: inhibitors | actives 2.3% (n = 330,000) | AID 504467; note: nearly all actives have a fitted effect of over 55% in size
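DMSO vehicle served as the neutral condition. Each well held 2,000 cells given 5-fluorouridine plus compound; after 16 hr at 37 °C/5% CO2, ONE-Glo was added and luciferase measured 30 min later.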
HT1080NT lethal: kills 2HG-producing HT-1080-NT fibrosarcoma cells; actives 1.6% (n = 360,000); HT-1080-NT fibrosarcoma viability, CellTiter-Glo ATP luminescence, 48 h; AID 686970; Potency, µM (top dose mostly 46.1 µM), most hits filed as cytotoxic;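 note: NT is the 2HG producing partner of a matched IDH1 knockdown line; nearly all actives have a fitted effect of over 55% in size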
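Compounds were tested in concentration-response format on HT-1080-NT cells for 48 hours at 37 degrees C. Cell viability came from CellTiter-Glo luminescence; curves were classified by r2, response magnitude and activity.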
IL1B secr inh: inhibitors of inflammasome signaling (IL-1 beta secretion); activity change, % at 57.5 µM; actives 4.7% (n = 360,000); AID 743279; THP-1 LPS/ATP IL-1B secretion, AlphaLISA, 16 h; stronger effect = lower value; in the data active = activity change below about -50%; inconclusive = mostly about -30% to -49%
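THP-1 cells pretreated 1 hr with compounds (up to 57.5 uM final), then stimulated with LPS (250 ng/mL final) plus ATP (1.25 mM final); secreted IL-1B measured by AlphaLISA after 16 hr, decreased signal indicating inhibition.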
DT40 TDP1 no CPT: qHTS for Inhibitors of human tyrosyl-DNA phosphodiesterase 1 (TDP1): qHTS in cells in absence of CPT. DT40 Tdp1-/- hTDP1 cells, no CPT, ATP luminescence, 48 h. Potency, µM (series often up to 46.2 µM), most hits filed as inhibitors. actives 15% (n = 420,000). AID 686978, 2013; note: nearly all actives have a fitted effect of over 55% in size
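Seeded 400 DT40-hTDP1 cells/well (vehicle DMSO, no 20 nM CPT); pinned compounds; ≥48 hr at 37 °C; CellTiter-Glo luminescence as viability measure.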
TDP1 cell CPT: DT40-hTDP1 cell growth loss with CPT | chicken DT40 Tdp1-/-;hTDP1 cells + 20 nM CPT, ATP luminescence, 48 h | Potency, µM (series often up to 46.2 µM), actives largely listed as inhibitors | actives 12% (n = 420,000) | AID 686979; note: nearly all actives have a fitted effect of over 55% in size
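Cell growth measured by CellTiter-Glo luminescence after a minimum 48 h, 37 C compound exposure with 20 nM CPT in Tdp1-knockout DT40 cells stably expressing hTDP1, seeded 400/well; qHTS titration format.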
A number is an active result; – = inactive; ? = inconclusive; · = no result shown; [ ] = remark or other dose. Compounds with a hit are over-represented: about 19% of the library has one in this group of screens. Unless noted, calls come from the whole dose curve; as a rule, active = well fitted curve in the direction sought with a large enough effect; inconclusive = small, poorly fitted or top-dose-only effect, or another doubt; inactive = no such curve, though single readings can be large; an effect the other way counts as inactive or inconclusive.

SMILES	HT1080 IDH1KD tx	ELG1 repair inh	HT1080NT lethal	IL1B secr inh	DT40 TDP1 no CPT	TDP1 cell CPT
Cc1ccc(CSC2=NS(=O)(=O)c3ccccc32)cc1	·	·	·	·	11.2µM	8.91µM
CC(C)(O)/C=C/C[C@](C)(O)C1CC[C@]2(C)C1[C@H](O[C@H]1O[C@@H](CO)[C@H](O)[C@@H](O)[C@@H]1O)CC1[C@@]3(C)CC[C@H](O)C(C)(C)C3[C@@H](O)C[C@]12C (some centres undefined)	–	–	–	–	–	–
Cc1ccc(OCC(=O)N2CCC(Cc3ccccc3)CC2)c([N+](=O)[O-])n1	–	–	–	–	?	?
CCC(C(=O)Nc1ccccc1OC)n1c(C(=O)OC)cc2sc(Cl)cc21 (centres undefined)	·	·	·	·	?	–
CCc1cc(C(=O)N2CCCC(C(=O)c3ccc(C(F)(F)F)cc3)C2)n(C)n1 (centres undefined)	–	–	–	–	?	?
CCN1C(=O)C(=O)c2cc(C)ccc21	–	?	–	–	5.8µM	4.61µM
CN(C)CCCN(C(=O)CCc1ccccc1)c1nc2c(F)cccc2s1	–	–	–	?	?	?
CCOc1ccc(N2CC(O)(c3cccs3)[N+]3=C2CCCC3)cc1 (centres undefined)	–	–	–	–	?	?
CCCCN=C(Nc1ccc(Cl)cc1)c1cccnc1	–	–	–	–	–	–
O=C(CSc1nc2ccccc2o1)Nc1nc(-c2ccccc2)c(-c2ccccc2)s1	–	?	–	–	12µM	18µM
CCOC(=O)C1(CCc2ccccc2)CCN(Cc2cc(OC)c(OC)cc2OC)CC1	–	?	?	-54	21µM	21µM
CN(C)CCCN1c2ccc(O)cc2Sc2ccc(Cl)cc21	?	·	?	–	?	?
CNC(=O)c1c(NC(=O)CCS(=O)(=O)c2ccc(C)cc2)sc2c1CCN(C(=O)OC)C2	–	–	–	?	?	?
O=C(CN1CCN(S(=O)(=O)c2ccc(Br)cc2)CC1)Nc1ccc2c(c1)OCCO2	–	?	–	–	–	–
O=c1c2ccccc2[nH]c(=S)n1CCCN1CCC(Cc2ccccc2)CC1	–	–	–	–	?	?
COc1cc(C(=O)OCc2cc(=O)oc3c(C)c(C)ccc23)ccc1OC(F)F	–	–	–	–	?	?
CCn1nc(C(C)C)cc1C(=O)N1CCCC(CO)(Cc2ccc(F)cc2F)C1 (centres undefined)	–	?	–	–	?	23µM
CCc1ccc(/C=N/NC(=O)c2cc(C3CC3)nc3ccc(Br)cc23)s1	5.8µM	7.3µM	6.5µM	–	4.6µM	2.6µM
COc1ccc(NC(=O)N2CC[C@@]3(CCCN(C(C)=O)C3)C2)cc1	·	·	·	·	–	?
COc1ccc(-c2cc(-c3nnc(COC(=O)C4CC4)o3)c3ccccc3n2)cc1OC	–	7.3µM	–	–	9.2µM	?
Cc1nn(CCC#N)c(N)c1C1(O)C(=O)Nc2c(Cl)cc(Cl)cc21 (centres undefined)	–	–	–	–	3.7µM	16µM
CCOC(=O)C1CCN(C(=O)Cn2nc(C)n3c(cc4sccc43)c2=O)CC1	·	·	·	·	?	–
O=C(NCc1ccncc1)c1ccc(Oc2ccccc2)cc1	–	–	–	-66	18µM	15µM
O=C(Nc1cc(-c2ccc(F)c(F)c2)no1)c1ccccc1F	·	·	·	·	–	–
COc1ccc(-c2noc(N3CCC(C(=O)NCCCN4CCCCC4)CC3)n2)cc1	–	?	–	–	–	–
SMILES	HT1080 IDH1KD tx	ELG1 repair inh	HT1080NT lethal	IL1B secr inh	DT40 TDP1 no CPT	TDP1 cell CPT
CCCCc1ccc(C(=O)Nc2ccc3nc(N(CC)CC)cc(C)c3c2)cc1	·	·	·	·	18µM	?
Fc1ccc(COc2ccccc2CNCc2ccncc2)cc1	–	–	–	–	26µM	?
CCOC(=O)[C@@H]1[C@H]2COc3cc(OC)ccc3[C@H]2N2C(=O)N(c3ccc(C(F)(F)F)cc3)C(=O)[C@]12C	?	23µM	?	–	21µM	15µM
CC1=C(C(=O)N2CCCCCC2)CC(CC(=O)NCC2CCCCC2)C(=O)N1Cc1ccc(F)cc1 (centres undefined)	–	·	–	–	?	23.1µM
CCN(CC(=O)Nc1cccc(OC)c1)CC(=O)Nc1ccc(Br)c(C)c1	?	?	?	-68	–	?
Clc1cccc(Cc2c(-c3cccc(Br)c3)nc3c4ccccc4ccn23)c1	–	·	–	–	–	–
O=C(NCc1ccccc1Cl)c1csc(COCCO)n1	–	·	–	–	–	–
c1ccc2c(N3CCNCC3)nc(-c3ccoc3)nc2c1	·	·	·	·	–	–
COc1ccc(OC)c(N2CC(O)(c3cccs3)[N+]3=C2SCCC3)c1 (centres undefined)	–	–	–	–	–	–
COc1cccc(-c2csc(N3CCN(C(=S)Nc4ccccc4)CC3)n2)c1	–[9.24 µM]	–	22µM	–	?	?
CCN(CC(=O)Nc1ccc2c(c1)OCCO2)Cc1cc(=O)n2ccsc2n1	–	?	–	–	–	–
Nc1ncnc2c1ncn2[C@@H]1O[C@H](C(=O)N[C@H]2c3ccccc3C[C@H]2OC=O)[C@@H](O)[C@H]1O	–	·	–	–	–	–
CCOC(=O)c1ccc(NC(=O)CN2C(=O)NC3(CCCCCCC3)C2=O)cc1	?	–	?	–	?	15µM
CCCCN(C(=O)Cc1ccc2c(c1)OCCO2)c1c(N)n(CCC)c(=O)[nH]c1=O	–	–	–	–	–	–
NS(=O)(=O)c1ccc(CCNC(=O)c2ccc(CS(=O)(=O)c3ccc(Br)cc3)o2)cc1	–	–	–	–	–	–
COc1ccc(CNC(=O)c2c(O)c3cc(OC)c(OC)cc3[nH]c2=O)cc1OC	–	–	–	–	–	–
Cc1ccc(Cl)cc1N1CCN(C(=O)c2cnn(C(C)(C)C)c2C2CCN(C(=O)OC(C)(C)C)CC2)CC1	·	·	·	·	?	26µM
CCOC(=O)CN(C(=O)CSc1nnc2c(n1)[nH]c1ccccc12)c1ccccc1	–	–	–	–	?	?
CCc1cccc2c(C(O)c3c[nH]c4ccccc34)c[nH]c12 (centres undefined)	·	·	·	·	11.2µM	4.47µM
CO/N=C/NC(=O)c1ccc([N+](=O)[O-])c(CS(=O)(=O)c2ccc(Cl)cc2)c1	–	–	–	–	10.3µM	7.31µM
CCc1ccc(NC(=O)CSc2nc3ccccc3c(=O)n2CCCC(=O)N2CCCC2)cc1	–	?	–	–	?	15µM
COc1ccc(NC(=O)CSc2nc3cccnc3n2C)cc1	–	–	–	–	–	–
Cc1ccc(NC(=O)C2CCC(CNS(=O)(=O)c3cccc4nsnc34)CC2)c(Cl)c1 (centres undefined)	·	·	·	·	?	–
CC(CN(C)C)CN1c2ccccc2Sc2ccc(C(F)(F)F)cc21 (centres undefined)	·	·	·	·	17µM	?
CC(C)C1(c2ccsc2)NC(=O)NC1=O (centres undefined)	–	·	–	–	–	–
CC(=O)C1=CCC(c2ccc(C)cc2)N(S(=O)(=O)c2ccc(Cl)cc2)C1 (centres undefined)	?	·	–	?	16.4µM	?
COc1cc(C(=O)Nc2ccc(-c3nc4cc(C)ccc4o3)c(O)c2)cc(OC)c1OC	–[9.24 µM]	?	–	·	8.2µM	12µM
COc1ccc(CCNc2oc(-c3cccc4ccccc34)nc2P(=O)(OC)OC)cc1OC	–	?	–	–	14.6µM	?

High-throughput results (PubChem)
